# Test results from article PMC11062922 (Nature Chemical Biology, 2023).
# Like-named read-outs stand apart in the source and are kept apart here.
# Key:
# Design in all cases: species or system human, MV4-11 + K-562 + COLO205 + SK-N-BE2 + OVCAR-8
# [1] = system: PIP4K2C; details: read-out: apparent Kd, n = 1
# [2] = system: CDKL5; details: read-out: apparent Kd, n = 1
# [3] = system: DYRK1A; details: read-out: apparent Kd, compound concentrations: 100 nM and 1000 nM (sheet 'Samples'), n = 1
# [4] = system: PTK2; details: read-out: apparent Kd, n = 1
# [5] = system: MYLK3; details: read-out: apparent Kd, n = 1
# [6] = system: RPS6KA6; details: read-out: apparent Kd, n = 1
# [7] = system: PLK4; details: read-out: apparent Kd, n = 1
# [8] = system: PRKCD; details: read-out: apparent Kd, compound concentrations: 100 nM and 1000 nM (sheet 'Samples'), n = 1
# [9] = system: PRKD2; details: read-out: apparent Kd, n = 1
# [10] = system: FLT3; details: read-out: apparent Kd, n = 1
# [11] = system: LATS1; details: read-out: apparent Kd, n = 1
# [12] = system: MARK4; details: read-out: apparent Kd, n = 1
# [13] = system: PRKD3; details: read-out: apparent Kd, n = 1
# [14] = system: CDK7; details: read-out: apparent Kd, n = 1
# [15] = system: ERCC2; details: read-out: apparent Kd; compound concentrations:100 nM and 1000 nM (sheet 'Samples'); n = 1
# [16] = system: FER; details: read-out: apparent Kd; compound concentrations:100 nM and 1000 nM (sheet 'Samples'); n = 1
# [17] = system: PRKAA1; details: read-out: apparent Kd, n = 1
# [18] = system: PRKCQ; details: read-out: apparent Kd, n = 1
# [19] = system: PTK2B; details: read-out: apparent Kd, n = 1
# [20] = system: STK10; details: read-out: apparent Kd, n = 1
# [21] = compound concentrations:100 nM and 1000 nM (sheet 'Samples')
smiles,measurement,setting,value
COc1cc(Nc2nccc(N3CCC(NC(=O)c4cccc(NC(C)=O)c4)C3)n2)cc(OC)c1OC (stereo not shown) [GSK1379754A],potency estimated from few doses,"[1]; compound concentrations: 100 nM and 1000 nM (sheet 'Samples'), CATDS: 7.8975813686716995E-2",2090 nM
Cl.Cl.NC(CNC(=O)c1cc(Br)c(-c2ccnc3[nH]ccc23)s1)c1ccccc1.NC(CNC(=O)c1cc(Br)c(-c2ccnc3[nH]ccc23)s1)c1ccccc1 (stereo not shown) [GSK1322949A],potency estimated from few doses,"[2]; compound concentrations: 100 nM and 1000 nM (sheet 'Samples'), CATDS: 2.6362691965297801E-2",1670 nM
same,potency estimated from few doses,[3]; CATDS: 2.3831773073254899E-2,2230 nM
same,potency estimated from few doses,"[4]; compound concentrations: 100 nM and 1000 nM (sheet 'Samples'), CATDS: 3.2827232082793402E-2",993 nM
CNc1cc(-c2ccc3c(N)n[nH]c3c2)nc(N)n1 [GSK2224810A],potency estimated from few doses,[5]; [21],457 nM
same,potency estimated from few doses,[6]; [21],899 nM
CCn1c(-c2cccnc2O)nc2cnccc21 [SB-736715],potency estimated from few doses,[3]; CATDS: 1.19408465116969E-2,2220 nM
same,potency estimated from few doses,"[1]; compound concentrations: 100 nM and 1000 nM (sheet 'Samples'), CATDS: 1.9889508399788002E-2",761 nM
same,potency estimated from few doses,"[7]; compound concentrations: 100 nM and 1000 nM (sheet 'Samples'), CATDS: 1.6109346407018599E-2",1120 nM
same,potency estimated from few doses,[8]; CATDS: 1.16308056787147E-2,2390 nM
same,potency estimated from few doses,"[9]; compound concentrations: 100 nM and 1000 nM (sheet 'Samples'), CATDS: 1.32694977387129E-2",1700 nM
same,potency estimated from few doses,"[6]; compound concentrations: 100 nM and 1000 nM (sheet 'Samples'), CATDS: 1.6792269740451799E-2",1030 nM
CC(C)Oc1ccc2c(-c3ccnc(Nc4ccc(N5CCN(C)CC5)cc4)n3)cnn2n1 [GW696155X],potency estimated from few doses,[10]; [21],479 nM
same,potency estimated from few doses,[11]; [21],1500 nM
same,potency estimated from few doses,[12]; [21],1800 nM
same,potency estimated from few doses,[7]; [21],506 nM
same,potency estimated from few doses,[9]; [21],482 nM
same,potency estimated from few doses,[13]; [21],1110 nM
CS(=O)(=O)CCn1c(=O)c(Oc2ccc(F)cc2F)cc2cnc(NC3CCOCC3)nc21 [RO5027956-000],potency estimated from few doses,[14]; [21],349 nM
same,potency estimated from few doses,[15],317 nM
same,potency estimated from few doses,[16],431 nM
same,potency estimated from few doses,[12]; [21],1950 nM
same,potency estimated from few doses,[1]; [21],462 nM
same,potency estimated from few doses,[7]; [21],568 nM
same,potency estimated from few doses,[17]; [21],1210 nM
same,potency estimated from few doses,[18]; [21],998 nM
same,potency estimated from few doses,[19]; [21],417 nM
same,potency estimated from few doses,[4]; [21],814 nM
same,potency estimated from few doses,[6]; [21],506 nM
same,potency estimated from few doses,[20]; [21],2320 nM
NCC(NC(=O)c1cc(-c2cn[nH]c2)c(-c2ccnc3[nH]ccc23)s1)c1ccccc1.NCC(NC(=O)c1cc(-c2cn[nH]c2)c(-c2ccnc3[nH]ccc23)s1)c1ccccc1.O=C(O)C(F)(F)F.O=C(O)C(F)(F)F (stereo not shown) [GSK1325775A],potency estimated from few doses,[8]; CATDS: 4.2478831197515603E-2,712 nM
same,potency estimated from few doses,"[18]; compound concentrations: 100 nM and 1000 nM (sheet 'Samples'), CATDS: 3.02069836024773E-2",2040 nM
O=C(O)C(F)(F)F.O=c1[nH]ccc2nc(N[C@@H]3CCNC3)nc(Nc3ccc4c(c3)S(=O)(=O)CC4)c12 [GSK2181306A],potency estimated from few doses,"[10]; compound concentrations: 100 nM and 1000 nM (sheet 'Samples'), CATDS: 8.5928839760778392E-3",1430 nM
same,potency estimated from few doses,"[11]; compound concentrations: 100 nM and 1000 nM (sheet 'Samples'), CATDS: 9.3348582894500695E-3",1060 nM
same,potency estimated from few doses,"[12]; compound concentrations: 100 nM and 1000 nM (sheet 'Samples'), CATDS: 1.39607166136132E-2",364 nM
same,potency estimated from few doses,"[5]; compound concentrations: 100 nM and 1000 nM (sheet 'Samples'), CATDS: 1.37346756795961E-2",378 nM
same,potency estimated from few doses,"[7]; compound concentrations: 100 nM and 1000 nM (sheet 'Samples'), CATDS: 1.0301359054319901E-2",780 nM
same,potency estimated from few doses,"[17]; compound concentrations: 100 nM and 1000 nM (sheet 'Samples'), CATDS: 1.0186150726121701E-2",806 nM
same,potency estimated from few doses,[8]; CATDS: 1.35004304297044E-2,393 nM
same,potency estimated from few doses,"[18]; compound concentrations: 100 nM and 1000 nM (sheet 'Samples'), CATDS: 2.6170878676828799E-2",109 nM
same,potency estimated from few doses,"[9]; compound concentrations: 100 nM and 1000 nM (sheet 'Samples'), CATDS: 1.40189699777229E-2",361 nM
same,potency estimated from few doses,"[13]; compound concentrations: 100 nM and 1000 nM (sheet 'Samples'), CATDS: 1.3161717541215199E-2",416 nM
same,potency estimated from few doses,"[19]; compound concentrations: 100 nM and 1000 nM (sheet 'Samples'), CATDS: 0.14676588130533899",7.85 nM
same,potency estimated from few doses,"[4]; compound concentrations: 100 nM and 1000 nM (sheet 'Samples'), CATDS: 1.26908044815701E-2",453 nM
same,potency estimated from few doses,"[6]; compound concentrations: 100 nM and 1000 nM (sheet 'Samples'), CATDS: 1.2402205913088901E-2",478 nM
same,potency estimated from few doses,"[20]; compound concentrations: 100 nM and 1000 nM (sheet 'Samples'), CATDS: 1.4244346039845699E-2",349 nM
CCN(CC)Cc1ccc(Nc2nccc(-c3cnn4ncccc34)n2)cc1 [GW780056X],potency estimated from few doses,"[14]; compound concentrations: 100 nM and 1000 nM (sheet 'Samples'), CATDS: 2.0395381874141399E-2",1240 nM
same,potency estimated from few doses,"[10]; compound concentrations: 100 nM and 1000 nM (sheet 'Samples'), CATDS: 9.2784316233310501E-2",48.8 nM
same,potency estimated from few doses,"[9]; compound concentrations: 100 nM and 1000 nM (sheet 'Samples'), CATDS: 2.64855086193518E-2",580 nM
same,potency estimated from few doses,"[13]; compound concentrations: 100 nM and 1000 nM (sheet 'Samples'), CATDS: 3.09987339896893E-2",398 nM
c1ccc(-c2n[nH]cc2Nc2ccnc3ccccc23)nc1 [GW694077X],potency estimated from few doses,[3]; CATDS: 7.5630271191524906E-2,80.3 nM
same,potency estimated from few doses,"[9]; compound concentrations: 100 nM and 1000 nM (sheet 'Samples'), CATDS: 7.8874466930765497E-2",74 nM
same,potency estimated from few doses,"[13]; compound concentrations: 100 nM and 1000 nM (sheet 'Samples'), CATDS: 6.6484920518239093E-2",104 nM
CC(C)(CO)CNC(=O)c1ccc2c(c1)/C(=N/Nc1ccc(S(N)(=O)=O)cc1)C(=O)N2 [GW301784X],potency estimated from few doses,[2]; [21],172 nM
CN[C@H](C#Cc1c(F)ccc2c1/C(=C/c1[nH]ccc1OC)C(=O)N2)CO.Cl [RO0283049-001],potency estimated from few doses,"[2]; compound concentrations: 100 nM and 1000 nM (sheet 'Samples'), CATDS: 0.200980885548627",17.8 nM
same,potency estimated from few doses,"[10]; compound concentrations: 100 nM and 1000 nM (sheet 'Samples'), CATDS: 0.132856529197414",31.3 nM
same,potency estimated from few doses,"[11]; compound concentrations: 100 nM and 1000 nM (sheet 'Samples'), CATDS: 5.43155260129227E-2",134 nM
same,potency estimated from few doses,"[5]; compound concentrations: 100 nM and 1000 nM (sheet 'Samples'), CATDS: 2.9648763968158898E-2",504 nM
